PubChem BioAssay (Tox21)
Where “and” joins values, the source holds several entries; their conditions need not be identical. Equal entries are not always repeated. Inconclusive results are not listed. A call without a number means that no potency is given here. Calls of active or inactive are those of the source. Calls follow the shape of the full dose curve.

Assay: qHTS assay to identify small molecule agonists of the AP-1 signaling pathway - cell viability counter screen (AID 1159525); also: nearly all actives have a fitted effect of over 55% in size
Settings: ME-180 (cervical carcinoma) AP-1-bla cells viability, ATP luminescence, 5 h; series mostly up to 76.8 µM
Source text: National Center for Advancing Translational Sciences [NCATS]
NIH Chemical Genomics Center [NCGC]
U.S. Environmental Protection Agency [EPA]
National Institutes of Environmental Health Sciences [NIEHS]
National Toxicology Program [NTP]
U.S. Food and Drug Administration [FDA]
Activator protein-1 (AP-1), a transcription factor, plays an important role in tumor genesis by regulating genes involved in cell proliferation, differentiation, apoptosis, and angiogenesis. AP-1 activity is induced by a complex network of signaling pathways that involves extracellular signals, such as growth factors. The AP-1 protein complex formed from c-Fos and c-Jun binding to the AP-1 response element results in transcriptional activation of genes containing such elements within their promoter.
Low molecular weight molecules have been discovered and developed to modulate various components of these signaling pathways, for example, MAP kinase inhibitors. However, many points of pathway modulation remain untested due to the lack of chemical probes making this signaling locus of general interest.
Using a beta-lactamase reporter-gene under control of the AP-1 response element, a cell-based assay [CellSensor(TM) AP-1-bla ME-180 developed by Invitrogen Corp.] was used to measure EGF-induced signaling. The Tox21 10K library compounds were measured for their ability to positively modulate the action of EC50 EGF on reporter gene activity. Compounds were screened in a 15-pt titration series in 1536-well format. The cytotoxicity of the Tox21 compound library against this cell line was tested in parallel by measuring the intra cellular ATP content in the same wells.
Tox21 Assay Protocol Summary:
2500 cells/5uL in Opti-MEM medium containing 0.5% dialyzed FBS, 0.1 mM NEAA, 1 mM sodium pyruvate and 10 mM HEPES was dispensed into 1536-well black wall/clear bottom plates using a Multidrop dispenser and cells were cultured at 37 degrees Celsius overnight. Next day 23 nL of compounds dissolved in DMSO, positive controls or DMSO were delivered to each well using a pin tool. The plates were incubated at 37 degrees Celsius for 5 hours. 1 uL of LiveBLAzerTM B/G FRET substrate (Solution A+B+C+D) was added to each well using a Flying Reagent Dispenser. After incubated at room temperature for 2.5 hours the plates were measured on an EnVision plate reader at Excitation 405nm, Emission1=460nm and Emission 2=530nm. The %Activity was determined from the ratio of 460nm/530nm.
After the plates were read for Beta-Lactamase assay on Envision; 3 ul Cell Titer Glo (Promega) was added to measure the cytotoxicity and the plates were then incubated at RT in dark for 30 min. The luminescence was read on ViewLux (Perkin Elmer, Shelton, CT) using 6 sec exposure. ViewLux data was expressed as relative luminescence units.
For primary data analysis, raw plate reads for each titration point were first normalized relative to […] EGF control (100%) and DMSO only wells (basal, 0%).
For primary data analysis for viability assay, raw plate reads for each titration point were first normalized Tetra n-octyl ammonium bromide control (-100%) and DMSO (control, 100%).
Potency is read from the fitted curve at half-maximal effect.

Structure (SMILES)	Potency
COC(=O)CC(=O)OC	inactive
OC[C@@H](O)[C@@H](O[C@@H]1O[C@H](CO)[C@H](O)[C@H](O)[C@H]1O)[C@H](O)[C@@H](O)CO	inactive
Nc1cc(Cl)c(N)c(Cl)c1	inactive
Nc1ccc(O)c(N)c1	inactive
C[C@]12CC[C@@H]3c4ccc(O)cc4CC[C@H]3[C@@H]1CC[C@H]2O	inactive
OC[C@H]1O[C@@H]2O[C@H]3[C@H](O)[C@@H](O)[C@@H](O[C@H]4[C@H](O)[C@@H](O)[C@@H](O[C@H]5[C@H](O)[C@@H](O)[C@@H](O[C@H]6[C@H](O)[C@@H](O)[C@@H](O[C@H]7[C@H](O)[C@@H](O)[C@@H](O[C@H]1[C@H](O)[C@H]2O)O[C@@H]7CO)O[C@@H]6CO)O[C@@H]5CO)O[C@@H]4CO)O[C@@H]3CO	inactive
c1ccc2c(c1)ccc1cc3c(ccc4ccccc43)cc12	inactive
CCCOCCO	inactive
c1ccc2cc3ccccc3cc2c1	inactive
CN1CCOCC1	inactive
CN(C)/N=N/c1nc[nH]c1C(N)=O	inactive
CN(Cc1cnc2nc(N)nc(N)c2n1)c1ccc(C(=O)N[C@@H](CCC(=O)O)C(=O)O)cc1	inactive
CCCCCCCCCCC(CO)CCCCCCCC (stereo not given)	inactive
Oc1ccc(C(c2ccc(O)cc2)C(Cl)(Cl)Cl)cc1	inactive
OCCNCCO	inactive
c1ccc2c(c1)ccc1ncccc12	inactive
Nc1cc([N+](=O)[O-])ccc1C(=O)O	inactive
NCCN	inactive
CCc1cccc2c3c([nH]c12)C(CC)(CC(=O)O)OCC3 (stereo not given)	inactive
COc1ccc2nc(N)sc2c1	inactive

Structure (SMILES)	Potency
C[N+](C)(C)CCO	inactive
FC(F)(F)C(Cl)Br (stereo not given)	inactive
O=[Se](O)O	inactive
Clc1ccc(Sc2cc(Cl)c(Cl)cc2Cl)cc1	inactive
CCCCCC=O	inactive
CCCCCCC(C)O (stereo not given)	inactive
CC1(C)O[C@@H]2C[C@H]3[C@@H]4C[C@H](F)C5=CC(=O)C=C[C@]5(C)[C@@]4(F)[C@@H](O)C[C@]3(C)[C@]2(C(=O)CO)O1	inactive
NC[C@H](O)c1ccc(O)c(O)c1	inactive
CC(C)=CCO	inactive
O=C(O)CCCCCCCCCCCC(=O)O	inactive
C=CN1CCCC1=O	inactive
O=C(O)COCCN1CCN(C(c2ccccc2)c2ccc(Cl)cc2)CC1 (stereo not given)	inactive
O=C(CCCN1CCC(O)(c2ccc(Cl)cc2)CC1)c1ccc(F)cc1	inactive
C=C[C@@]1(C)CC(=O)[C@]2(O)[C@@]3(C)[C@@H](O)CCC(C)(C)[C@@H]3[C@H](O)[C@H](OC(C)=O)[C@@]2(C)O1	21.9 µM (active) and 21.3 µM (active)
Nc1ccc2c(c1)C(=O)c1ccccc1C2=O	inactive
CC(=O)Oc1ccc(C(c2ccc(OC(C)=O)cc2)c2ccccn2)cc1	109 nM (active) and 952 nM (active)
Brc1nc2ccccc2s1	inactive
CC(=O)[C@@]1(O)CC[C@H]2[C@@H]3C[C@H](C)C4=CC(=O)C=C[C@]4(C)[C@@]3(F)[C@@H](O)C[C@@]21C	inactive
C=CCNCC=C	inactive
C=CCOC(=O)C(=C)C	inactive
